High-throughput results as filed in PubChem BioAssay.
Rango complex inh = prevents formation of the Rango-importin beta complex | Q14974 | Potency, µM (titrated, usually from 92.2 µM), for the others: at the top dose inhibition of complex formation | AID 540263 | Rango CFP/YFP FRET sensor + importin beta, 45 min | 340,000 tested, 0.031% active; calls by dose curve;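 also: 0% = DMSO wells and 100% = buffer wells lacking importin beta; nearly all actives have a fitted effect of over 15% in size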
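FRET biosensor Rango (snurportin 1 IBB between N-terminal EYFP and C-terminal Cerulean), 50 nM in PBS/1 mM DTT/0.02% Tween-20/0.1% BSA, preincubated 5 min RT with compound; 0.125 microM importin beta added, 45 min RT, CFP/YFP FRET ratio read.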
Tb PFK inh = blocks T. brucei phosphofructokinase. T. brucei PFK, ADP-Glo luminescence. 330,000 tested, 0.17% active. O15648. AID 485367. Potency, µM (highest dose often 57.5 µM), for inactives: at the highest dose activity, negative = inhibition, hits mostly inhibitors;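 also: 0% = uninhibited 1x PFK enzyme wells and -100% = no-enzyme wells; nearly all actives have a fitted effect of over 60% in size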
Target sequence (O15648 whole entry, looked up): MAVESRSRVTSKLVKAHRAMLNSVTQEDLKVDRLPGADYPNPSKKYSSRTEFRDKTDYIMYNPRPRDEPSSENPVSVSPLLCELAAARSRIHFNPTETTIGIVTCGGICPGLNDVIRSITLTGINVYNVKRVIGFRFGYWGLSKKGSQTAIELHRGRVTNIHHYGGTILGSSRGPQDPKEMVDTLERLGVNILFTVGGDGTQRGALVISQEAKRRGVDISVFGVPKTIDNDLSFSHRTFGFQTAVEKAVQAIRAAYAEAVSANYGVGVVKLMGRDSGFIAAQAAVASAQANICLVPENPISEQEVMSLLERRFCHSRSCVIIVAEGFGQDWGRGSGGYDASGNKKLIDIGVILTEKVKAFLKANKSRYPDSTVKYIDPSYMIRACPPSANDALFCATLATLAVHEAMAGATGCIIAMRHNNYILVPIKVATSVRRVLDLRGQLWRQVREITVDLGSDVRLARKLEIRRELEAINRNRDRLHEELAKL
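PFK 1.25 nM, F6P 0.5 mM, ATP 0.1 mM, 0.1 M TEA pH 8.0, 5 mM MgCl2, 0.01% Tween20, 0.1% BSA; 45 min RT. ADP-Glo readout. qHTS titration up to 57 uM; curves fitted, compounds curve-classed.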
Rango dissoc inh = inhibition of RanGTP-driven Rango-importin beta dissociation. 340,000 tested, 0.071% active. O95149+P62826. Potency, µM (top dose mostly 46.1 µM), for the others: at the highest dose activity change, negative = inhibition. AID 540253. Biochemical FRET Rango-importin beta, RanGTP-induced dissociation; calls by dose curve; also: % of control where 0% means no effect; nearly all actives have a fitted effect of over 45% in size
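Quantitative HTS using a FRET biosensor: 0.1 uM Rango, 0.25 uM importin beta, 0.6 uM Ran, 2 mM GTP, 0.2 uM RCC1 final, PBS with DTT, Tween-20 and BSA. Post-read taken 45 min after Ran addition.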
Lamin A splicing = LMNA splicing modulation; HeLa LMNA splicing GFP/RFP minigene ratio, 48 h; Potency, µM (highest dose often 46.1 µM), without a hit: at the top dose ratio change, negative = inhibition, usual class: inhibitors; 200,000 tested, 0.01% active; AID 1487; active = well fitted inhibition curve with a large enough effect in the signal ratio, with a control signal flat, not every such curve was filed as active; inconclusive = small, poorly fitted or top-dose-only effect, or effect the other way, or a change in a side signal; the % refers to the signal ratio; also: % is scaled to controls: 0 for no effect and ±100 for the full control effect
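S3 HeLa cells stably expressing lamin A-EGFP splicing minigene plus DsRed2, 600 cells/well, 48 h compound exposure at 37C. Laser-scanning cytometry; analysed as GFP (500-530 nm)/RFP (575-640 nm) total intensity ratio; 0.5% DMSO vehicle.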
Luc counter = blocks Kinase-Glo luciferase, a counter-screen artifact; Q27757; Kinase-Glo luciferase, ATP luminescence, 8 min; Potency, µM (top dose mostly 38.3 µM), for inactives: top-dose activity change, negative = inhibition, hits mostly inhibitors; 200,000 tested, 0.28% active; AID 1379; also: % is scaled to controls: 0 for no effect and ±100 for the full control effect; nearly all actives have a fitted effect of over 60% in size
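Substrate mix (final 50 mM imidazole pH 7.2, 50 mM KCl, 7 mM MgCl2, 10 uM ATP, 0.01% Tween 20, 0.05% BSA) plus pin-tool compound, then Kinase-Glo detection mix; 8 min ambient, luminescence read.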
BCR signal inh = inhibitors of chronic active B-cell receptor signaling; ABC-DLBCL IkBa-CBG/CBR reporter, luminescence ratio, 4 h; 340,000 tested, 0.05% active; Potency, µM (highest dose often 46.1 µM), for the others: at the top dose activity change, negative = inhibition, hits mostly inhibitors; active = well fitted inhibition curve with a large enough effect in the signal ratio, with a control signal flat, not every such curve was filed as active; inconclusive = small, poorly fitted or top-dose-only effect, or effect the other way, or a change in a side signal; the % refers to the signal ratio;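 also: plate controls were basal doxycycline-induced cells for no effect and cells given 10 µM MG132 for full effect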
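Doxycycline induced both beetle luciferases in TMD8 lymphoma cells; IKK-driven degradation limits the IkappaBalpha-fused green signal, while red luminescence normalises for cell number and nonspecific effects. Compounds tested up to 46 uM, 4 hrs.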
The depositor's hits bear a star; ? = inconclusive; / = no result given; ! = not active in a repeat; [ ] = remark or other dose. In the library only some 0.44% were active in any assay of this set; here they are far more common. Unless noted, calls follow the shape of the dose curve; as a rule, active = well fitted curve in the direction sought with a large enough effect; inconclusive = small, poorly fitted or top-dose-only effect, or another doubt; inactive = no such curve, though single readings can be large; an effect the other way counts as inactive or inconclusive. Potency is read from the fitted curve at half-maximal effect.

SMILES	Rango complex inh	Tb PFK inh	Rango dissoc inh	Lamin A splicing	Luc counter	BCR signal inh
COC(=O)c1ccc(N=Nc2ccccc2)cc1	2%	-6%	6%	5%[46 µM]	-5%	?
COC(=O)c1ccccc1NC(=O)c1noc2c1CCC2	0%	?	-9%	-10%	6%	-8%
C/C(=N\NC(=O)Cc1ccccc1)c1ccc(Br)s1	0%	-5%	11%	/	/	5%
CC(=O)Nc1ccc(Oc2cc(C#N)c(C#N)cc2N2CCOCC2)cc1	0%	3%	1%	-5%	-1%	21µM*
CCO/C=C1/C(=O)N(c2ccc(OC)cc2)C(=O)c2ccccc21	?	-1%	?	-13%[9.22 µM]	-5%	1%
Clc1ccc(/C=N/Nc2ccccn2)cc1	-4%	-1%	-5%	/	-17%	?
Cn1cc(/C=C(\C#N)C(=O)Nc2ccccc2O)c2ccccc21	?	11%	18µM*[inhibitor]	/	/	?
O=C(NCCCN1CCN(c2ccc(F)cc2)CC1)c1ccc2nc(CCc3ccccc3)oc2c1	/	/	/	-24%[46 µM]	/	/
Cc1ccc(C(=O)Nc2nc3ccc(S(C)(=O)=O)cc3s2)o1	4%	-7%	-8%	-7%	13µM*	?
CN(C)c1ccc(/C=N/NC(=O)COc2ccccc2)cc1	-2%	-5%	-12%	12%[46 µM]	-1%	-26%
COc1ccc(N=CC2=C(O)c3ccccc3C2=O)cc1	5%	2%	9%	1%	4.5µM*	?
O=C(Nc1ccc2c(c1)CCC2)c1ccccc1F	0%	-19%	-3%	-19%	-17%	?
CCOC(=O)C1=C2SCCN2C(=O)C(C#N)C1(C)C (stereo not drawn)	4%	1%	29%	?	4%	?
CCc1ccc(-c2cc(C(=O)Nn3cnnc3)c3ccccc3n2)cc1	9%	3%	0%	0%	8.9µM*	?
O=C(CCS(=O)(=O)c1ccccc1)Nc1nc(-c2cccs2)cs1	-2%	3%	-5%	?	0%	8%
C=CCc1c(C)nc(-c2ccccc2)nc1N/N=C/c1ccncc1	0%	-1%	28%	?	-8%	?
CCOC(=O)CC(=O)CSc1nc2c(c(-c3cccs3)c1C#N)CCC2	?	3%	21µM*	-5%	-1%	?
Cc1ccc(C)c(-n2c3nc(=O)[nH]c(=O)c-3cc3cc([N+](=O)[O-])ccc32)c1	-3%	?	?	11µM*	-6%	?
CC(C)CNC(=O)c1c(N)n(/N=C/c2cccnc2)c2nc3ccccc3nc12	/	-2%	/	-10%	0%	?
O=c1[nH]c2c(c(=O)[nH]1)CCCCCC2	2%	/	1%	/	/	/
O=C1C(C=Nc2ccccc2O)=C(O)c2ccccc21	10%	1%	-1%	?	10µM*	?
C=CCc1ccc(OCCOc2ccc(/C=N/n3cnnc3)cc2OCC)c(OC)c1	2%	1%	-1%	-10%	-3%	23µM*
CCO/C=C1\C(=O)N(c2ccccc2)C(=O)c2ccccc21	?	-3%	13µM*	2%	-4%	-2%
CCCCC1C(=O)CC[C@H]2[C@@H]1CC(=O)[C@@H]2C/C=C\CCCC(=O)O (stereo partly drawn)	-1%	-1%	-12%	-13%	0%	21µM*
O=C(CCS(=O)(=O)c1ccc(F)cc1)Nc1nc(-c2ccncc2)cs1	2%	21µM*	17%	/	/	8%
COc1cccc(OCCn2ccnc2)c1	0%	?	19%	-13%	3%	-1%
COCCCNc1ncnc2c1sc1nc(-c3ccco3)c3c(c12)CC(C)(C)OC3	-1%	0%	-7%	/	/	7%
